Paper PMC4552634, “A New Set of Chemical Starting Points with Plasmodium falciparum Transmission-Blocking Potential for Antimalarial Drug Discovery” (PLoS ONE, 2015)
In all, about 13,000 compounds went through this assay and about 3,200 (25%) showed an effect of 50% or more. Some of the results follow.

The compounds below were run on P. falciparum stage V gametocytes. Settings: 48 h, 5 µM; inhibitor.
Parameters: BacTiter-Glo ATP luminescence viability of purified stage V gametocytes in 384-well plates, per cent inhibition versus DMSO

SMILES	% Inhibition [%]
CCCc1cc(Cc2cnc(N)nc2N)cc(CCC)c1OCCCCCC(=O)OCC [TCMDC-137289]	-20.26
CC(C)CC(=O)NC1CCN(Cc2c(-c3cccs3)nc3ccccc3c2C(=O)N[C@@H](C)C2CCCCC2)CC1 [TCMDC-141791]	-23.57
COc1cc(Nc2nccc(N3CCC(NC(=O)Nc4ccc5c(c4)OCO5)C3)n2)cc(OC)c1OC (stereo not drawn) [TCMDC-133629]	-90.76
O=C(c1cc(-c2ccccc2O)on1)N1CCN(C(c2ccccc2)c2ccccc2)CC1 [TCMDC-125470]	18.53
CN1CCN(CCCN(C(=O)Nc2cc(C(F)(F)F)cc(C(F)(F)F)c2)c2ccccc2Cc2ccccc2)CC1 [TCMDC-136454]	-18.83
NC(=O)c1ccsc1NC(=O)CNC(c1ccccc1)c1ccccc1 [TCMDC-125458]	2.042
CC[C@H](C)CNC(=O)c1cncc(-c2ccc(CN(C)C3CCN(C)CC3)cc2)c1 [TCMDC-134233]	22.49
Cc1cccc2c(C3CCN(CC4CCC(NC(=O)/C=C/c5ccc(Cl)c(Cl)c5)CC4)CC3)c[nH]c12 (centres unmarked) [TCMDC-139639]	73.81
O=C(/C=C/c1ccc(Cl)cc1)NCCCCCN1CCCC(C(=O)Nc2ccc(Cl)cc2)C1 (centres unmarked) [TCMDC-136117]	4.842
CC(CO)(CO)NCc1cc2c3ccccc3c(CNC(C)(CO)CO)cc2c2ccccc12 [TCMDC-137752]	88.47
CN1CCCN(Cc2ccc(-c3ccc(NC(=O)c4ccc(C#N)cc4)cc3)cc2)CC1 [TCMDC-132588]	15.04
CCN1CCC(N(Cc2ccc(-c3ccc(C(F)(F)F)cc3)cc2)C(=O)Cn2c(CCc3cccc(F)c3F)cc(=O)c3c2CCC3)CC1 [TCMDC-141265]	65.76
O=C(Nc1ccc(-c2cccc(-c3nc4ccccc4[nH]3)c2)cc1)Nc1ccsc1 [TCMDC-133220]	7.696
Cc1ccc(Oc2ncccc2C(=O)Nc2cccc3cccnc23)c(C)c1 [TCMDC-125499]	-13.13
N#Cc1ccc2c(c1)CCN(CCC1CCC(Nc3ncnc4ccccc34)CC1)C2 (stereo not drawn) [TCMDC-139358]	-22.56
CC(C)(C)OC(=O)NCc1ccc(Nc2nnc(-c3cccc(C(=O)NCc4cc(C(F)(F)F)cc(C(F)(F)F)c4)c3)o2)cc1 [TCMDC-135229]	97.34
O=C(NC1CCCCCC1)C1CCCN(C(=O)c2ccc(O)c(-c3ccc(Cl)c(Cl)c3)c2)C1 (stereo not drawn) [TCMDC-140888]	23.53
COc1cc2c(c(Cl)c1OC)CCN(Cc1ccccc1)CC2c1ccc(NC(=O)C(F)(F)F)cc1 (centres unmarked) [TCMDC-132075]	32.93
Cc1ccc(CN2CCCN(Cc3cccc(NC(=O)c4ccc(Cl)c(Cl)c4)c3)CC2)cc1 [TCMDC-141835]	80.74
O=C(NCCCCCN1CCC(c2c[nH]c3ccccc23)CC1)Nc1ccc(Br)cc1 [TCMDC-139115]	-28.65
Fc1ccc(-c2nc(NCc3cccc(C(F)(F)F)c3)nn2-c2cccc(C(F)(F)F)c2)cc1C(F)(F)F [TCMDC-133542]	-57.69
FC(F)(F)c1ccc2nccc(NCc3ccccc3)c2c1 [TCMDC-138259]	-8.95

SMILES	% Inhibition [%]
CC(C)[C@H](NC(=O)c1ccc(O)c(-c2ccc(Cl)c(Cl)c2)c1)C(=O)NCCN1CCOCC1 [TCMDC-140850]	-3.222
O=C(NCCCCCN1CCC(c2c[nH]c3ccccc23)CC1)Nc1cccc(I)c1 [TCMDC-139201]	57.32
CC(C)CN(Cc1c(O)ccc2[nH]c(-c3ccc(F)cc3F)nc12)CC(C)C [TCMDC-136358]	-65.39
C=CCc1cc(Cc2cnc(N)nc2N)cc(CCC)c1O [TCMDC-138048]	-56.02
Cc1cccc(CNc2nc(C)cc(N[C@@H](Cc3ccccc3)C(=O)NCCOc3ccccc3)n2)c1 [TCMDC-134888]	18.91
O=C(NC1CCN(CCCOc2ccnc3cc(Cl)ccc23)C1)c1ccc(Br)cc1 (stereo not drawn) [TCMDC-136147]	-6.07
CCNC[C@@H](O)[C@H](Cc1ccccc1)NC(=O)c1cc2c3c(c1)c(CC)cn3CCS(=O)(=O)N2C [TCMDC-135800]	27.6
O=C(Nc1ccc2c(c1)CN(Cc1ccc(N3CCCC3)o1)CCC2)c1ccoc1 [TCMDC-134723]	-9.381
CCOC(=O)c1ccc(NC(=O)NNC(=O)c2ccc(CCN3CCC(c4nc(COCC(F)(F)F)c(-c5ccc(F)cc5)o4)CC3)cc2)cc1 [TCMDC-131907]	11.96
COc1cc2nc(N3CCC(CNC(=O)c4ccc(-c5ccc(-c6noc(C)n6)cc5C)cc4)CC3)nc(N)c2cc1OC [TCMDC-138155]	105.9
CCCNCc1ccc(-c2ccc(CN(CCOC)C(=O)c3ccc([N+](=O)[O-])c(C)c3)cc2)nc1 [TCMDC-141544]	54.62
O=S(=O)(NCCN1CCCC1)c1ccc(-c2ccc(CNCc3ccc(F)cc3)cc2)cc1F [TCMDC-132287]	42.7
Clc1ccc(OCCC2CCN(CCCCCCN3CCCCC3)CC2)cc1Cl [TCMDC-138982]	100.1
CN(C)Cc1ccc(-c2ccc3c(Nc4ccc(Oc5ccccc5)cc4)ccnc3c2)o1 [TCMDC-138401]	-9.57
CCOc1ccc(Br)cc1/C=C/C(=O)Nc1ccc2c(c1)C1CCC2N1C (stereo not drawn) [TCMDC-134191]	-33.77
Cn1c(NC(=O)CCCCCNC(=O)c2ccc(O)c(-c3ccc(Cl)c(Cl)c3)c2)nc2ccccc21 [TCMDC-140880]	4.339
N#Cc1ccccc1C(=O)N(Cc1cncn1Cc1cccc(F)c1)CC1CC1 [TCMDC-132459]	-1.299
CCC(C)NCCC(c1ccccc1)c1ccccc1O (centres unmarked) [TCMDC-125727]	32.82
CCC1CN2CCc3c([nH]c4ccccc34)C2CC1CC1=NCCc2c1[nH]c1ccccc21 (centres unmarked) [TCMDC-141998]	9.363
CNCCNCc1cccc(-c2ccc(-c3nc4c(C)cccc4[nH]3)cc2)c1 [TCMDC-132831]	94.01
CCCCC(=O)NC(c1cccs1)c1cc(Cl)c2cccnc2c1O (centres unmarked) [TCMDC-123653]	45.79
CCc1ccc(S(=O)(=O)Nc2ccc(CCN(C)C3CCN(C)CC3)cc2)cc1 [TCMDC-134082]	40.08

SMILES	% Inhibition [%]
C(=Cc1ccccc1)C=NNc1ccnc2ccccc12 [TCMDC-142061]	-65.55
Cc1cc(N(C)C)nc(Nc2ccc(NC(=O)Nc3ccccc3)cc2)n1 [TCMDC-124961]	-7.652
FC(F)(F)c1ccc2[nH]c(-c3ccc(-c4cccc(CNCC5CCCO5)c4)s3)nc2c1.O=C(O)C(F)(F)F (stereo not drawn) [TCMDC-133099]	-9.129
O=C(NCc1ccccc1[S+]([O-])c1ccccc1CO)C(F)(F)F (stereo not drawn) [TCMDC-137886]	0.169
O=S(=O)(NCCN1CCCC1)c1ccc(-c2ccc(CNCc3ccccc3)cc2)s1 [TCMDC-132233]	71.01
COc1ccc(-c2nnc(Sc3ccc(C#N)c([N+](=O)[O-])c3)n2CCC(C)C)cc1 [TCMDC-135601]	7.84
CC(C)(C)Oc1ccc(C[C@@H]2NC3(C(=O)N(Cc4ccc(Cl)c(Cl)c4)c4ccccc43)C3C(=O)N(c4ccc(Br)cc4)C(=O)C32)cc1 (some centres unmarked) [TCMDC-139775]	-22.32
O=C(NC(c1ccccc1)c1ccccc1)C(c1cc2ccccc2o1)N1CCN(C(c2ccccc2)c2ccccc2)CC1 (centres unmarked) [TCMDC-141009]	-31.77
COc1cc(C)ccc1N1CCN(CCCCNC(=O)c2ccc(NC(=O)c3ccc(Cl)cc3)cc2)CC1 [TCMDC-138374]	-7.22
Cc1cc(-c2ccc(CNC3CCN(C)CC3)cc2)ccc1S(=O)(=O)NCc1ccccc1 [TCMDC-132474]	44.56
Cn1cncc1C(=O)Nc1cccc(-c2ccc(-c3nc4cc(F)ccc4[nH]3)s2)c1 [TCMDC-137066]	61.93
CC1CCCC(NC(=O)CCOc2ccccc2)C1 (centres unmarked) [TCMDC-139363]	13.69
Cc1ccc(Nc2nc(N/N=C/c3cccc([N+](=O)[O-])c3)nc(Nc3ccccc3)n2)c(C)c1 [TCMDC-124206]	1.923
Cc1cc(NC(=O)NCCN2CCC(NS(=O)(=O)c3cccc(Br)c3)C2)c2ccccc2n1 (centres unmarked) [TCMDC-136138]	15.89
CC(=O)NCCNc1cc(N2CCc3ncnc(Nc4ccc(OCc5c(F)cccc5F)c(Cl)c4)c3C2)ncn1 [TCMDC-135455]	38.09
O=C(/C=C/c1ccc(Cl)c(Cl)c1)NCC1CCC(N2CCC(c3c[nH]c4ccccc34)CC2)CC1 (stereo not drawn) [TCMDC-139676]	103.8
CC(C)(C)OC(=O)Nc1cccc(-c2csc(N=C(N)N)n2)c1 [TCMDC-139458]	-7.948
COc1ccc(NC(=O)c2ccc(NC(=O)c3ccc(Cl)cc3)cc2)cc1N1CCN(C)CC1 [TCMDC-138188]	5.64
NC(=O)c1cnc2ccc(-c3cncs3)cc2c1Nc1ccc(F)c(Cl)c1 [TCMDC-138566]	50.74
CCn1c(-c2nonc2N)nc2c(-c3cccc(NC(=O)Nc4ccc(Cl)cc4)c3)ncc(OCCCN)c21 [TCMDC-136152]	102.5
O=C(/C=C/c1ccc(Cl)c(Cl)c1)NCCCCCN1CCC(NC(=O)Nc2cccc(Cl)c2Cl)CC1 [TCMDC-135725]	-48.39
